# From PubChem BioAssay (Tox21)
# Where “and” joins values, the source holds several entries; their conditions need not be identical. Identical values can stand only once. Where a structure was tested more than once in an assay, its records may differ in their call. Calls of active or inactive are those of the source. Where a call stands in place of a potency, no number is given. Unless noted, calls follow the shape of the dose curve; as a rule, active = well fitted curve in the direction sought with a large enough effect in the repeat runs; inconclusive = weak or mixed curves; inactive = no such curve, though single readings can be large; an effect the other way counts as inactive or inconclusive.
# Assays:
# [1] = qHTS assay to identify small molecule antagonists of the glucocorticoid receptor (GR) signaling pathway - cell viability counter screen (AID 720693); also: nearly all actives have a fitted effect of over 55% in size; also: potency is read from the fitted curve at half-maximal effect
# [2] = qHTS assay for identifying genotoxic compounds that show differential cytotoxicity against isogenic chicken DT40 cell lines with known DNA damage response pathways - wild type cell line (AID 743012); also: nearly all actives have a fitted effect of over 60% in size; also: potency is read from the fitted curve at half-maximal effect
# Outline: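 First, wild type DT40 cells were plated at 300 per well and equilibrated about 0.5 h at 37 C/5% CO2. Next, compounds in DMSO were added and exposure lasted 40 h. Finally, CellTiter-Glo was added for 30 min at room temperature and luminescence recorded.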
# [3] = qHTS assay for identifying genotoxic compounds that show differential cytotoxicity against isogenic chicken DT40 cell lines with known DNA damage response pathways - Rev3 mutant cell line (AID 743014); also: nearly all actives have a fitted effect of over 55% in size; also: potency is read from the fitted curve at half-maximal effect
# [4] = qHTS assay for identifying genotoxic compounds that show differential cytotoxicity against isogenic chicken DT40 cell lines with known DNA damage response pathways - Rad54/Ku70 mutant cell line (AID 743015); also: nearly all actives have a fitted effect of over 60% in size; also: potency is read from the fitted curve at half-maximal effect
# [5] = qHTS assay to identify small molecule antagonists of the androgen receptor (AR) signaling pathway - cell viability counter screen (AID 743033; also: nearly all actives have a fitted effect of over 45% in size; also: potency is read from the fitted curve at half-maximal effect)
# [6] = qHTS assay to identify small molecule antagonists of the androgen receptor (AR) signaling pathway using the MDA cell line - cell viability counter screen (AID 743041; also: nearly all actives have a fitted effect of over 45% in size; also: potency is read from the fitted curve at half-maximal effect)
# Outline: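 R1881-driven MDA-kb2 AR-luc cells, 3,000/well, were dosed with library compounds for 16 h; cell health came from CellTiter-Fluor fluorescence in the reporter wells.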
# [7] = qHTS assay to identify small molecule antagonists of the thyroid receptor (TR) signaling pathway - cell viability counter screen (AID 743064); also: nearly all actives have a fitted effect of over 50% in size; also: potency is read from the fitted curve at half-maximal effect
# Outline: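 Compounds were tested on GH3.TRE-Luc cells in the presence of T3 at 1 nM final. Following 23.5 h at 37 °C, cell viability was quantified by CellTiter-Fluor.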
# [8] = qHTS assay to identify small molecule antagonists of the thyroid receptor (TR) signaling pathway (AID 743065); also: nearly all actives have a fitted effect of over 55% in size; also: potency is read from the fitted curve at half-maximal effect
# Outline: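 Antagonism measured as loss of luciferase signal in GH3 cells stably carrying a TRE-luciferase reporter, co-treated with compound and T3 (1 nM final) for 23.5 h at 37 C. Viability was read in the same well by CellTiter-Fluor.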
# [9] = target: Aromatase (Homo sapiens) (UniProt P11511); test: qHTS assay to identify aromatase inhibitors (AID 743083); also: nearly all actives have a fitted effect of over 55% in size; also: potency is read from the fitted curve at half-maximal effect
# [10] = test system: thyroid hormone receptor (rat, GH3 cells); test: qHTS assay to identify small molecule agonists of the thyroid receptor (TR) signaling pathway (AID 743066; calls by dose curve; also: potency is read from the fitted curve at half-maximal effect)
# [11] = target: Estrogen receptor (Homo sapiens) (UniProt P03372); test: qHTS assay to identify small molecule antagonists of the estrogen receptor alpha (ER-alpha) signaling pathway (AID 743069; active = well fitted curve in the direction sought with a large enough effect in the signal ratio in the repeat runs, not every such curve was filed as active; inconclusive = weak or mixed curves, or effect the other way; inactive = no such curve, though single readings can be large or run the other way; the % refers to the signal ratio; also: potency is read from the fitted curve at half-maximal effect)
# Outline: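 Compound effects are measured against 17beta-estradiol stimulation in HEK293 cells with a UAS-controlled beta-lactamase reporter for ER-alpha. Exposure lasts 18 hr at 37C; LiveBLAzer B/G FRET substrate follows for 2 hr at room temperature.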
# [12] = qHTS assay to identify small molecule antagonists of the estrogen receptor alpha (ER-alpha) signaling pathway - cell viability counter screen (AID 743074; calls by dose curve;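 also: HEK293 cells carrying ER-alpha-UAS-bla reporter stimulated with 17beta-estradiol; nearly all actives have a fitted effect of over 45% in size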; also: potency is read from the fitted curve at half-maximal effect)
# [13] = qHTS assay to identify small molecule antagonists of the estrogen receptor alpha (ER-alpha) signaling pathway using the BG1 cell line (AID 743080; calls by dose curve; also: nearly all actives have a fitted effect of over 25% in size; also: potency is read from the fitted curve at half-maximal effect)
# Outline: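 Antagonist mode: compounds in DMSO were pinned onto BG1-Luc-4E2 cells alongside 17beta-estradiol agonist, incubated 21.5 h, and ERE-driven luciferase measured with ONE-Glo. Cytotoxicity was multiplexed using CellTiter-Fluor fluorescence.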
# [14] = qHTS assay to identify small molecule antagonists of the estrogen receptor alpha (ER-alpha) signaling pathway using the BG1 cell line - cell viability counter screen (AID 743081);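 also: compound given together with 17beta-estradiol as the ER stimulus; nearly all actives have a fitted effect of over 45% in size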; also: potency is read from the fitted curve at half-maximal effect
# [15] = target: Estrogen receptor (Homo sapiens) (UniProt P03372); test: qHTS assay to identify small molecule agonists of the estrogen receptor alpha (ER-alpha) signaling pathway (AID 743075; calls by dose curve; also: potency is read from the fitted curve at half-maximal effect)
# [16] = target: Androgen receptor (Homo sapiens) (UniProt P10275); test: qHTS assay to identify small molecule antagonists of the androgen receptor (AR) signaling pathway (AID 743035; active = well fitted inhibition curve with a large enough effect in the signal ratio in the repeat runs, not every such curve was filed as active; inconclusive = weak or mixed curves, or effect the other way; inactive = no such curve, though single readings can be large or run the other way; the % refers to the signal ratio; also: potency is read from the fitted curve at half-maximal effect)
# Outline: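 Beta-lactamase FRET read (2 h RT incubation with LiveBLAzer B/G) following 16 h of compound plus R1881 treatment of AR-UAS-bla HEK293 cells, which had been pre-incubated 4 h at 37C.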
# [17] = target: Androgen receptor (Homo sapiens) (UniProt P10275); test: qHTS assay to identify small molecule agonists of the androgen receptor (AR) signaling pathway (AID 743036; active = well fitted activation curve with a large enough effect in the signal ratio in the repeat runs, with a control signal flat, not every such curve was filed as active; inconclusive = weak or mixed curves, or effect the other way; inactive = no such curve, though single readings can be large or run the other way; the % refers to the signal ratio)
# Outline: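 Beta-lactamase under UAS control, stably integrated in HEK293 GripTite cells, reports receptor activation. After 16 h compound treatment, cells received FRET substrate for 2 h at room temperature before fluorescence reading.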
# [18] = target: Androgen receptor (Homo sapiens) (UniProt P10275); test: qHTS assay to identify small molecule agonists of the androgen receptor (AR) signaling pathway using the MDA cell line (AID 743040; also: nearly all actives have a fitted effect of over 20% in size)
# Outline: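 After a 5 h incubation at 37C and 0% CO2, MDA-kb2 reporter cells were dosed with compounds in DMSO and kept 16 h under the same conditions. Luciferase activity was then read as luminescence with ONE-Glo.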
# [19] = target: Androgen receptor (Homo sapiens) (UniProt P10275); test: qHTS assay to identify small molecule antagonists of the androgen receptor (AR) signaling pathway using the MDA cell line (AID 743042; also: nearly all actives have a fitted effect of over 55% in size; also: potency is read from the fitted curve at half-maximal effect)
# Outline: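 Antagonist mode: compounds plus R1881 agonist added to MDA-kb2 AR-luc cells, incubated 16 h at 37C. Luciferase reporter luminescence quantified, with multiplexed CellTiter-Fluor readout for cell viability.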
# [20] = target: Estrogen receptor (Homo sapiens) (UniProt P03372); test: qHTS assay to identify small molecule agonists of the estrogen receptor alpha (ER-alpha) signaling pathway using the BG1 cell line (AID 743079); conditions: BG1Luc4E2 cells, ERE-luciferase agonist, 22 h; activation: at 70.3 µM (top of the series); also: nearly all actives have a fitted effect of over 20% in size; also: potency is read from the fitted curve at half-maximal effect
# Sequence of Estrogen receptor (Homo sapiens) (P03372 whole entry, looked up): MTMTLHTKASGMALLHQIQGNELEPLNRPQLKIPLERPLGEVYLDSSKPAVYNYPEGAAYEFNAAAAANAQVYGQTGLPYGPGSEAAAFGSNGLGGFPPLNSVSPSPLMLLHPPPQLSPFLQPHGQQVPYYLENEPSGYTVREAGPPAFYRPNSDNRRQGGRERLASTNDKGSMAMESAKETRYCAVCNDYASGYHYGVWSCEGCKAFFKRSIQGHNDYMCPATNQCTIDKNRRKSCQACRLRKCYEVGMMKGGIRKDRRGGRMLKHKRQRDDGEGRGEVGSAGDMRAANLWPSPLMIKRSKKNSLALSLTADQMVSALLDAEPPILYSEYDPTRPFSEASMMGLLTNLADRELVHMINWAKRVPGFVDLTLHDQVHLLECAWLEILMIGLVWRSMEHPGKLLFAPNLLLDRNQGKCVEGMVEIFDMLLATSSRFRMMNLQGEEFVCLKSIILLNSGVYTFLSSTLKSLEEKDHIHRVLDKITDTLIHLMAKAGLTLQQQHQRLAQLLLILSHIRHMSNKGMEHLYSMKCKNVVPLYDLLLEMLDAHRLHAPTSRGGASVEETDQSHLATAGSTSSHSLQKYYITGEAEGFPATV
# Sequence of Androgen receptor (Homo sapiens) (P10275 whole entry, looked up): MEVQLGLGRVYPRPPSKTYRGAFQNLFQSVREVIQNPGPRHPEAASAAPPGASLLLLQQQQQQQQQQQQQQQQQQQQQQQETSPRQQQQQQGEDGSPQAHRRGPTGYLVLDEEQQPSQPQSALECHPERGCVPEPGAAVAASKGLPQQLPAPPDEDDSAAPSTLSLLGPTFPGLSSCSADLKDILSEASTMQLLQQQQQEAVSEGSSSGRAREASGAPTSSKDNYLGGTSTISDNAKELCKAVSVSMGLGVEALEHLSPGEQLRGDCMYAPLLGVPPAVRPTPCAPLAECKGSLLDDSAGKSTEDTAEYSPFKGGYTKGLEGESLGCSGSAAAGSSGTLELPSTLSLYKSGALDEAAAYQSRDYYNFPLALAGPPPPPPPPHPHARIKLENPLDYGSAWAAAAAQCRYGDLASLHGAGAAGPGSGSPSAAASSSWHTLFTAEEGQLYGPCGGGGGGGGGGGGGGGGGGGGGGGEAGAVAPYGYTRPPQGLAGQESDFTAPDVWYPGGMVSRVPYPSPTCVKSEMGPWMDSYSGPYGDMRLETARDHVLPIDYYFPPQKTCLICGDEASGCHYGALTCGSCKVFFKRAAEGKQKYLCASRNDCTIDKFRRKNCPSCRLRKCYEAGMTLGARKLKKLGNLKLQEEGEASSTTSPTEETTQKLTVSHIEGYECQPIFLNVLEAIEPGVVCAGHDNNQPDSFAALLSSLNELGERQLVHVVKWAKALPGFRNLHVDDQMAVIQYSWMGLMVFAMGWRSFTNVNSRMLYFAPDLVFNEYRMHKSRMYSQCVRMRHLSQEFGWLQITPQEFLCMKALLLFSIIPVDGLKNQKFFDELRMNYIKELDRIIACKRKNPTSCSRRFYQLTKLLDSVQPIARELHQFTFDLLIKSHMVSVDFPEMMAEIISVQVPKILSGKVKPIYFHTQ
# Sequence of Aromatase (Homo sapiens) (P11511 whole entry, looked up): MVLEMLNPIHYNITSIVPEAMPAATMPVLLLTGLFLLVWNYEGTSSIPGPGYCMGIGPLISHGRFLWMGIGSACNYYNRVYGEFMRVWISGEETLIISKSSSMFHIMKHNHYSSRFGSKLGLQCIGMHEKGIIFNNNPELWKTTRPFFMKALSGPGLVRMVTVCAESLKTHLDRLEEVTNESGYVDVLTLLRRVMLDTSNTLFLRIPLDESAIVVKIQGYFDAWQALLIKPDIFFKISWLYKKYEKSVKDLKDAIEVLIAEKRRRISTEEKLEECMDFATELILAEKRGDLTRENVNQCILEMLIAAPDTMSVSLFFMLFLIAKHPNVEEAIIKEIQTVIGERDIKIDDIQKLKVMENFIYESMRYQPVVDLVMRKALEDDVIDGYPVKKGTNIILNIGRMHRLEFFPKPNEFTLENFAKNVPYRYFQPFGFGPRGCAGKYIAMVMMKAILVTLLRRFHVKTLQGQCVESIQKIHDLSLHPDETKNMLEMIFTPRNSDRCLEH
Compound,Potency [1],Potency [2],Potency [3],Potency [4],Potency [5],Potency [6],Potency [7],Potency [8],Potency [9],Potency [10],Potency [11],Potency [12],Potency [13],Potency [14],Potency [15],Potency [16],outcome [17],outcome [18],Potency [19],Potency [20]
CCC[CH2][Sn]([CH2]CCC)([CH2]CCC)[CH2]CCC,54.9 µM (active),7700 nM (active),21700 nM (active),8630 nM (active),43.6 µM (active),61.1 µM (active),30600 nM (active),19300 nM (active),inactive,–,–,–,–,–,–,–,–,–,–,–
COc1nc(C)nc(NC(=O)NS(=O)(=O)c2ccccc2Cl)n1,inactive,inactive,inactive,inactive,inactive,inactive,inactive,inactive,inactive,inactive,inactive,inactive,inactive,inactive,–,–,–,–,–,–
CC(O)C(=O)[O][Hg][c]1ccccc1 (configuration not stated),0.549 µM (active),273 nM (active),217 nM (active),154 nM (active),2.45 µM (active),4.86 µM (active),686 nM (active),344 nM (active),0.969 µM (active),–,–,5.49 µM (active),–,3.06 µM (active),0.692 µM [fluorescent] (active),–,–,–,–,–
S=C=Nc1ccccc1,inactive,inactive,inactive,inactive,inactive,–,–,inactive,inactive,inactive,inactive,inactive,inactive,inactive,inactive,inactive,inactive,inactive,inactive,inactive
CCN(CC)CCN1C(=O)CN=C(c2ccccc2F)c2cc(Cl)ccc21,inactive,6680 nM (active),13300 nM (active),26600 nM (active),inactive,inactive,29800 nM (active),23700 nM (active),inactive,inactive,inactive,inactive,inactive,inactive,inactive,–,–,–,–,inactive
COC(=O)c1ccccc1S(=O)(=O)NC(=O)Nc1nc(C)nc(OC)n1,inactive,inactive,inactive,inactive,inactive,inactive,inactive,inactive,inactive,inactive,–,inactive,–,inactive,–,–,–,–,–,–
Cc1ccc(C)c2ccccc12,inactive,inactive,inactive,inactive,inactive,inactive,inactive,inactive,inactive,inactive,–,inactive,–,inactive,–,inactive,inactive,inactive,inactive,–
N#CC(C#N)=NNc1cccc(Cl)c1,6.92 µM (active),2730 nM (active),2730 nM (active),2430 nM (active),2.45 µM (active),4.86 µM (active),3440 nM (active),969 nM (active),2.73 µM (active),–,0.692 µM [inconclusive] (active),–,2.17 µM (active),5.45 µM (active),–,–,–,inactive,1.93 µM (active),–
CN/C(=N\[N+](=O)[O-])NCc1cnc(Cl)s1,inactive,inactive,inactive,inactive,inactive,inactive,inactive,inactive,inactive,inactive,inactive,inactive,inactive,inactive,inactive,–,–,–,–,inactive
C=C(C)C(=O)[O][Sn]([CH2]CCC)([CH2]CCC)[CH2]CCC,0.776 µM (active),486 nM (active),686 nM (active),545 nM (active),0.776 µM (active),1.93 µM (active),433 nM (active),306 nM (active),3.86 µM (active),0.0306 µM (active),–,1.74 µM (active),0.344 µM (active),1.37 µM (active),–,–,–,–,–,–
CCOC(=O)Cc1ccccc1,inactive,inactive,inactive,inactive,inactive,inactive,inactive,inactive,inactive,inactive,inactive,inactive,inactive,inactive,inactive,inactive,inactive,inactive,inactive,inactive
ClSC(Cl)(Cl)Cl,inactive,inactive,inactive,inactive,inactive,inactive,inactive,inactive,inactive,inactive,inactive,inactive,inactive,inactive,inactive,–,–,–,–,inactive
Cc1nn(-c2cc(NS(C)(=O)=O)c(Cl)cc2Cl)c(=O)n1C(F)F,inactive,inactive,inactive,inactive,inactive,inactive,inactive,inactive,inactive,inactive,–,inactive,–,inactive,–,–,–,inactive,inactive,–
CNC(C)(C)Cc1ccccc1,inactive,inactive,inactive,inactive,inactive,inactive,inactive,inactive,inactive,inactive,–,inactive,inactive,inactive,–,–,–,–,–,–
Oc1ccc(Cl)c(Cl)c1,inactive,inactive,inactive,inactive,inactive,inactive,inactive,60200 nM (active),inactive,inactive,–,inactive,inactive,inactive,60.7 µM [inconclusive] (active),–,–,–,–,–
CCCCN(CCCC)C(=S)[S-].CCCCN(CCCC)C(=S)[S-].[Ni+2],inactive,inactive,inactive,inactive,inactive,inactive,inactive,inactive,inactive,inactive,inactive,inactive,inactive,inactive,inactive,–,–,–,–,–
CN(C)c1ccc(N)cc1,inactive,29900 nM (active),21200 nM (active),26600 nM (active),42.6 µM (active),59.6 µM (active),59600 nM (active),47400 nM (active),–,inactive,60.2 µM [inconclusive] (active),–,–,–,inactive,24 µM (active),inactive,–,inactive,7.51 µM (active)
CC(=O)[O][Pb]([c]1ccccc1)([c]1ccccc1)[c]1ccccc1,0.776 µM (active),154 nM (active),122 nM (active),122 nM (active),0.549 µM (active),1.72 µM (active),686 nM (active),77 nM (active),0.193 µM (active),–,54.9 µM [cytotoxic] (active),6.92 µM (active),–,10.9 µM (active),49 µM [inconclusive] (active),–,–,inactive,0.611 µM (active),–
CCCCc1ccccc1,inactive,inactive,inactive,inactive,inactive,inactive,inactive,inactive,inactive,inactive,inactive,inactive,inactive,inactive,inactive,–,–,–,–,inactive
CC(Cl)CCl (configuration not stated),inactive,inactive,inactive,inactive,inactive,inactive,inactive,inactive,inactive,inactive,inactive,inactive,inactive,inactive,inactive,–,–,–,–,inactive
Cc1cnc2c(C(=O)O)c(Cl)ccc2c1,inactive,inactive,inactive,inactive,inactive,inactive,inactive,inactive,inactive,inactive,inactive,inactive,inactive,inactive,inactive,–,–,–,–,inactive
CCn1cc[n+](C)c1 (tested in a mixture with another compound),inactive,inactive,inactive,inactive,inactive,inactive,inactive,–,–,inactive,–,inactive,–,inactive,–,–,–,–,–,–
[Cl][Hg][c]1ccccc1,0.309 µM (active),122 nM (active),172 nM (active),86.3 nM (active),1.38 µM (active),3.44 µM (active),243 nM (active),86.3 nM (active),1.37 µM (active),–,–,12.3 µM (active),–,30.6 µM (active),4.36 µM [fluorescent] (active),–,–,inactive,0.969 µM (active),–
C=CC(=O)[O][Sn]([CH2]CCC)([CH2]CCC)[CH2]CCC,1.55 µM (active),864 nM (active),864 nM (active),686 nM (active),1.23 µM (active),2.17 µM (active),969 nM (active),611 nM (active),5.45 µM (active),0.193 µM (active),–,1.1 µM (active),0.433 µM (active),5.45 µM (active),–,–,–,inactive,1.72 µM (active),–
CN,inactive,inactive,inactive,inactive,inactive,inactive,inactive,–,inactive,inactive,–,inactive,–,inactive,–,–,–,–,–,–
CN(C)C(=S)SSC(=S)N(C)C,inactive,47.3 nM (active) and 240 nM (active) and 24.3 nM (active),106 nM (active) and 107 nM (active) and 19.3 nM (active),106 nM (active) and 135 nM (active) and 19.3 nM (active),535 nM (active) and 85.9 nM (active) and 34.7 nM (active),393 nM (active) and 269 nM (active) and 154 nM (active),133 nM (active) and 9.55 µM (active) and 21.7 nM (active),94.4 nM (active) and 269 nM (active) and 15.4 nM (active),188 nM (active) and 47.9 nM (active) and 15.4 nM (active),inactive,inactive,inactive,–,inactive,inactive,–,–,inactive,inactive and 170 nM (active) and 61.1 nM (active),–
[Cl-].[Cl-].[Sn+2],inactive,inactive,inactive,inactive,inactive,inactive,inactive,inactive,inactive,inactive,–,inactive,–,–,–,–,–,–,–,–
CN1[C@@H]2CC[C@H]1CC(O)C2 (some centres not stated),inactive,inactive,inactive,inactive,inactive,inactive,inactive,inactive,inactive,inactive,inactive,inactive,inactive,inactive,inactive,–,–,–,–,inactive
NC(=O)C(Cl)Cl,inactive,inactive,inactive,inactive,inactive,inactive,inactive,inactive,inactive,inactive,–,inactive,–,inactive,–,–,–,–,–,–
CNN,inactive,inactive,inactive,inactive,inactive,inactive,inactive,inactive,inactive,inactive,–,inactive,–,inactive,–,–,–,–,–,–
